In the library only some 12% were active in any assay of this set; here they are far more common.
CHOP inh – inhibitors of CHOP promoter induction, primary screen, cell-based, unfolded protein response, luciferase reporter | 3.8% of 220,000 active | CHO-K1 CHOP-promoter luciferase, tunicamycin-induced, 15-18 h | inhibition, % at 10 µM;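 active = compounds that reduced the stress-induced luciferase reporter signal by more than about 70% of percent inhibition, limit read from the data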
Arbovirus anti – antivirals against arbovirus infection, primary screen, cell-based, full library, 10K replicate subset; arbovirus infection cell-based antiviral screen; AID 1251, 2008; inhibition, % at 10 µM; 0.37% of 200,000 active; in the data active = inhibition above about 30%
WT yeast gro inh – growth inhibition of WT strain, primary screen, mitochondrial fusion inhibitor project, WT and mutant strains, chemical genetic; mitochondrial fusion phenotypic screen; inhibition, % at 10 µM; 2.1% of 190,000 active; in the data active = inhibition above about 58%; tested in S. cerevisiae
Lmaj promast – Leishmania major promastigote growth inhibition, primary screen | inhibition, % at 10 µM | Leishmania major promastigotes, resazurin fluorescence viability | AID 1063, 2008 | 9% of 200,000 active; in the data active = inhibition above about 50%;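 also: promastigotes grown with compound for 44 hours at 28 °C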
A number is an active result; 0 = inactive; - = no result given.

SMILES	CHOP inh	Arbovirus anti	WT yeast gro inh	Lmaj promast
N#CCCN(C(=O)CCl)c1cccc(Cl)c1	0	0	0	51
COC(=O)c1cnn(-c2ccc(Cl)cc2)c1/C=N/NC(N)=S	0	-	-	-
Cc1[nH]n(-c2ccccc2)c(=O)c1/C=N\NC(=O)C1COc2ccccc2O1 (stereo not given)	0	0	0	0
Cc1nnc(NC(=O)CSc2nc3ccccc3o2)s1	0	0	0	0
Cc1ccc(Cl)cc1N(CC(=O)Nc1cccc(N(C)S(C)(=O)=O)c1)S(C)(=O)=O	0	0	0	0
COc1cccc2sc(Nc3nnc(-c4ccc(F)cc4)o3)nc12	0	0	0	95.7
COc1ccc(CCNC(=O)c2ccc(Cl)c(S(=O)(=O)N(C)c3ccccc3)c2)cc1	0	0	0	98
O=C(Nc1ccc(Br)cc1F)c1ccc2c(c1)N(Cc1ccccc1)C(=O)CS2=O (stereo not given)	0	0	0	100
COc1cc2c(cc1OC)CC(=O)NC=C2	0	0	0	0
COc1ccc(Oc2nccc(-c3ccc(Cl)cc3)n2)cc1	0	0	0	0
COc1nnc(-c2ccc(N3CCCCC3)c(NC(=O)C3CCCCC3)c2)c2ccccc12	80	0	0	54
CCOC(=O)C1CCN(S(=O)(=O)c2ccc(OC)c(Cl)c2)CC1	0	0	0	0
CC(NC1CCCC1)c1ccccc1 (stereo not given)	0	0	0	0
C=CCSC1=NNC(c2ccc(C(C)(C)C)cc2)=NN1	0	-	-	-
O=C(Nc1ccc(-c2nc3ccccc3o2)cc1)c1ccc(N2C(=O)C3C4C=CC(C4)C3C2=O)cc1 (stereo not given)	0	0	0	0
CC(C)(C)n1nnnc1C(c1ccccn1)N1CCN(C(c2ccccc2)c2ccccc2)CC1 (stereo not given)	0	0	0	0
Clc1ccc(CN2CCC(Cc3ccccc3)CC2)cc1	0	0	0	90
C#CCCOC(=O)N1C2=NC(C(=O)OC)=C(C(=O)OC)[C@@H]3N(Cc4ccccc4)c4ccccc4[C@]23C[C@H]1C(=O)OC	0	-	-	-
CCOc1ccc2nc(NC3=NC(C)(C)C=C(C)N3)nc(C)c2c1	0	0	0	97.8
O=C(Nc1cccc(S(=O)(=O)N2CCOCC2)c1)c1cn(-c2ccccc2)nc1-c1ccc(F)cc1	72	0	0	99
COc1cc(C2CC(=O)c3cnc(N4CCN(Cc5ccccc5)CC4)nc3C2)cc(OC)c1OC (stereo not given)	-	0	0	0
Cc1cc(C)c(OCC(O)CN2CCN(c3ccccn3)CC2)c(C)c1 (stereo not given)	0	0	0	0
CN(C)c1nc2ccccc2c(N)c1-c1ccccc1	0	0	0	96
CCc1cccc2c(C(=S)N3CCCC3)c[nH]c12	0	0	0	0
Clc1ccc(-c2nc(N3CCCCC3)nc3ccccc23)cc1	0	0	59	0
SMILES	CHOP inh	Arbovirus anti	WT yeast gro inh	Lmaj promast
Nc1nc(-c2ccc(Cl)cc2)nn1C(=O)c1ccco1	0	0	0	0
COc1cc(/C=C/C(=O)N2C(=O)c3cccc(N)c3C2=O)cc(OC)c1OC	94	0	0	0
Cc1cc(C)n(S(=O)(=O)c2cc(C(=O)O)c(Cl)cc2Cl)n1	-	-	-	0
COc1ccc(NC(=O)c2cc(S(=O)(=O)NCC3COc4ccccc4O3)ccc2F)cc1 (stereo not given)	0	0	0	0
Cc1cc(C)c2cc(C#N)c(N3CCCC3)nc2c1	0	0	0	0
CC(C)NC(=O)c1noc2cc([N+](=O)[O-])ccc12	0	0	0	0
Cc1nc(NC2=NCN(CC3CCCO3)CN2)nc2ccccc12 (stereo not given)	-	-	-	0
CCOc1ccc(C2c3c(oc4ccccc4c3=O)C(=O)N2c2ccc(C)cn2)cc1OC (stereo not given)	0	0	0	79.8
COc1ccc(NC(C)C(=O)Nc2ccc(C#N)cc2)cc1Cl (stereo not given)	0	0	0	0
COc1ccc(CONS(=O)(=O)c2ccc(NC(C)=O)cc2)cc1Cl	0	0	-	0
COc1ccc(C2CC(C(F)(F)F)n3nc(C(=O)Nc4c(C)n(C)n(-c5ccccc5)c4=O)c(Cl)c3N2)cc1 (stereo not given)	0	0	0	69
Cc1cnn(Cc2cccnc2)c1N	0	-	-	-
Cc1cccc(C(=O)N/N=C2/SCC(=O)N2Cc2ccccc2)c1	0	0	0	0
CCC(C)(C)n1nnnc1C(c1ccc(O)cc1)N1CCc2ccccc2C1 (stereo not given)	0	0	0	0
CNc1ccc(Br)cc(C(=O)/C=C/c2cc(OC)ccc2OC)c1=O	0	0	0	89
C/C(=N\O)c1cc(Cl)ccc1O	0	-	-	-
CC(=O)Nc1ccc(NC(=O)CSc2nnc(-c3ccccc3)n2Cc2ccc3c(c2)OCO3)cc1	0	0	66	0
O=C(CCc1ccc(Oc2cc([N+](=O)[O-])cc([N+](=O)[O-])c2)cc1)Nc1cccc(Cl)c1	0	0	0	100
CC(C)(C)n1nnnc1C(c1cccnc1)N(Cc1ccccc1)Cc1cccs1 (stereo not given)	0	0	81	96
